Test results reported in article PMC5540273 (PLoS ONE, 2017).

Columns and labels:
Details in all cases: concentration: 1 μM, replicates: in singlicate; n = 1
EPHA2 = test system: EPHA2
EPHA3 = test system: EPHA3
EPHA4 = test system: EPHA4
EPHA5 = test system: EPHA5
EPHA6 = test system: EPHA6
EPHA7 = test system: EPHA7
EPHA8 = test system: EPHA8
EPHB1 = test system: EPHB1
EPHB2 = test system: EPHB2
EPHB3 = test system: EPHB3
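Further: KINOMEscan kinase panel screen.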

SMILES | %Inh (EPHA2) | %Inh (EPHA3) | %Inh (EPHA4) | %Inh (EPHA5) | %Inh (EPHA6) | %Inh (EPHA7) | %Inh (EPHA8) | %Inh (EPHB1) | %Inh (EPHB2) | %Inh (EPHB3)
O=C(Nc1n[nH]c2cc(-c3ccsc3)ccc12)C1CC1 [SB-732932] | 0% | 13% | 0% | 3% | 6% | 0% | 0% | 0% | 0% | 7%
Cc1cccc2c(-c3ccncn3)c(-c3ccc(F)cc3)nn12 [GW515532] | 0% | 0% | 2% | 0% | 21% | 0% | 13% | 1% | 0% | 2%
CSc1ccc(-c2nc3n(c2-c2ccncc2)CCC3)cc1 [SKF-105561] | 0% | 5% | 14% | 0% | 0% | 9% | 0% | 0% | 0% | 8%
COC(=O)c1cccc(NC(=O)NC2CCN(c3ccnc(Nc4ccc(F)cc4)n3)C2)c1 (stereo not shown) [GSK1379725] | 16% | 0% | 5% | 0% | 0% | 0% | 0% | 8% | 14% | 0%
COc1ccc(Nc2nccc(N3CCC(NC(=O)C(C)c4ccc(Cl)cc4)CC3)n2)cc1 (stereo not shown) [GSK1379812] | 7% | 5% | 0% | 0% | 0% | 0% | 9% | 34% | 71% | 1%
O=C1NC(=O)C(c2ccc(Cl)cc2)=C1Nc1ccc(O)cc1 [SB-340867] | 0% | 0% | 3% | 0% | 12% | 0% | 6% | 0% | 0% | 0%
Cc1ccc(NC(=O)Nc2ccccc2F)cc1-c1ccc(C(=O)Nc2ccncc2)cc1 [GSK1398477] | 31% | 17% | 40% | 14% | 31% | 19% | 52% | 27% | 12% | 22%
CNc1cc(-c2ccc3c(N)n[nH]c3c2)nc(N)n1 [GSK2224810] | 0% | 27% | 0% | 0% | 0% | 0% | 0% | 23% | 0% | 4%
COc1cccc(CNC(=O)NC2CCN(c3ccnc(Nc4ccc(F)cc4)n3)C2)c1 (stereo not shown) [GSK1379723] | 2% | 0% | 0% | 0% | 0% | 1% | 15% | 0% | 0% | 5%
Cc1ccc(NC(=O)Nc2ccc(Cl)cc2)cc1-c1ccc(C(=O)Nc2ccncc2)cc1 [GSK1398472] | 43% | 0% | 41% | 2% | 36% | 7% | 34% | 16% | 11% | 25%
Nc1cccc(-c2ccc3c(N)n[nH]c3c2)n1 [GSK2192730] | 0% | 4% | 5% | 0% | 0% | 8% | 8% | 9% | 0% | 1%
Cc1ccc(NC(=O)Nc2ccccc2)cc1-c1ccc(C(=O)Nc2ccncc2)cc1 [GSK1398471] | 17% | 4% | 32% | 0% | 15% | 5% | 36% | 11% | 13% | 15%
Cn1cncc1-c1cc2c(Nc3ccc(OCc4ccccc4)cc3)ncnc2cn1 [GW281179] | 13% | 0% | 6% | 0% | 14% | 9% | 11% | 21% | 0% | 25%
COc1ccc(CSc2nnc(-c3ccc4ncsc4c3)o2)cc1C(F)(F)F | 3% | 3% | 1% | 0% | 20% | 0% | 0% | 0% | 0% | 14%
CC(=O)c1c(C)c2cnc(Nc3ccn(C)n3)nc2n(C2CCCC2)c1=O | 0% | 0% | 0% | 0% | 0% | 0% | 0% | 0% | 15% | 0%
Cc1cnc(N)c(/C=C/c2cncc(C(=O)NCCc3ccc(Cl)cc3Cl)c2)c1.Cl [GSK190937] | 8% | 16% | 6% | 0% | 0% | 6% | 10% | 5% | 0% | 6%
Nc1nccc(-c2c(-c3ccc(F)cc3)ncn2C2CCN(Cc3ccccc3)CC2)n1 [SB-219980] | 0% | 0% | 4% | 21% | 24% | 0% | 1% | 9% | 0% | 20%

SMILES | %Inh (EPHA2) | %Inh (EPHA3) | %Inh (EPHA4) | %Inh (EPHA5) | %Inh (EPHA6) | %Inh (EPHA7) | %Inh (EPHA8) | %Inh (EPHB1) | %Inh (EPHB2) | %Inh (EPHB3)
CCn1c(-c2ccccc2)nc2cnccc21 [SB-733416] | 10% | 0% | 24% | 10% | 29% | 7% | 5% | 7% | 15% | 26%
COc1nccc(-c2c(-c3ccc(F)cc3)ncn2CCCN2CCOCC2)n1 [SB-282852] | 0% | 10% | 0% | 0% | 0% | 0% | 0% | 0% | 0% | 0%
CCc1ccc(-c2ccc3c(c2)-c2n[nH]cc2S(=O)(=O)N3C)cc1 | 2% | 0% | 0% | 5% | 0% | 0% | 0% | 0% | 10% | 0%
COC(=O)c1cccc(NC(=O)NC2CCN(c3ccnc(Nc4ccc(OC)cc4)n3)C2)c1 (stereo not shown) [GSK1379746] | 6% | 0% | 4% | 0% | 0% | 3% | 12% | 21% | 8% | 5%
COc1ccc(Nc2nccc(NCCNC(=O)Nc3cc(C)ccc3C)n2)cc1 [GSK1379899] | 0% | 0% | 17% | 0% | 14% | 3% | 6% | 16% | 0% | 17%
Cc1nccc(-c2c(-c3ccc(F)cc3)ncn2CCCN2CCOCC2)n1.Cl [SB-282975] | 16% | 0% | 4% | 10% | 8% | 9% | 10% | 15% | 15% | 3%
Fc1ccc(-c2nc[nH]c2-c2ccncc2)cc1 [SB-217360] | 0% | 9% | 4% | 0% | 1% | 0% | 5% | 1% | 0% | 0%
O=C(Nc1n[nH]c2nc(-c3ccco3)c(Br)cc12)C1CCN(Cc2ccccc2)C1.O=C(O)[C@H](O)[C@@H](O)C(=O)O (stereo not shown) [SB-742034] | 0% | 16% | 1% | 6% | 0% | 7% | 0% | 7% | 17% | 11%
Cn1cncc1C(=O)NC1CCN(c2ccnc(Nc3ccc(F)cc3)n2)C1 (stereo not shown) [GSK1379717] | 0% | 0% | 0% | 0% | 0% | 3% | 4% | 7% | 0% | 0%
COc1cccc(C2=C(Nc3cc(Cl)c(O)c(Cl)c3)C(=O)NC2=O)c1 [SB-390767] | 19% | 0% | 28% | 0% | 30% | 9% | 17% | 11% | 0% | 26%
Cc1c(Cn2c(C)c(C)n3c(=O)cc(N4CCOCC4)nc23)cccc1C(F)(F)F [GSK2328680] | 17% | 0% | 1% | 0% | 0% | 4% | 7% | 0% | 0% | 2%
FC(F)(F)c1ccccc1-c1cc(-c2c[nH]nc2-c2ccccn2)ccn1 [GW679396] | 0% | 0% | 2% | 0% | 0% | 6% | 17% | 24% | 7% | 2%
Cl.Cl.Cl.N#Cc1ccc(CCNc2nccc(-c3cccc(CN4CCNCC4)c3)n2)cc1 [GSK2137462] | 8% | 14% | 13% | 0% | 3% | 9% | 14% | 18% | 0% | 15%
Cc1ccc(NC(=O)Nc2ccc(Cl)c(C(F)(F)F)c2)cc1-c1ccc(C(=O)Nc2ccncc2)cc1 [GSK1398470] | 17% | 19% | 7% | 7% | 20% | 15% | 26% | 23% | 17% | 19%
CN1c2ccc(-c3ccc(C(N)=O)cc3)cc2-c2[nH]ncc2S1(=O)=O | 0% | 0% | 0% | 4% | 5% | 0% | 0% | 0% | 0% | 5%
COc1cc2ncnc(Nc3cccc(Br)c3)c2cc1OC.Cl [GI230329] | 13% | 33% | 0% | 0% | 41% | 7% | 12% | 20% | 9% | 1%
O=c1cc(N2CCOCC2)nc2n(Cc3ccccc3F)ccn12 [GSK2297428] | 21% | 0% | 5% | 0% | 0% | 3% | 9% | 5% | 0% | 7%
